Measurements reported in publication PMC11062922 (Nature Chemical Biology, 2023).
Like-named read-outs stand apart in the source and are kept apart here.

Tests used:
Set-up in all cases: species or system human, MV4-11 + K-562 + COLO205 + SK-N-BE2 + OVCAR-8
CDC7 = conditions: read-out: apparent Kd; compound concentrations: 100 nM and 1000 nM (sheet 'Samples'), CATDS: 4.24338957308735E-2; n = 1
CDK5 = conditions: read-out: apparent Kd; compound concentrations: 100 nM and 1000 nM (sheet 'Samples'), CATDS: 6.6467271298615597E-3; n = 1
DJA1 = system: T1, DJA1; conditions: read-out: apparent Kd, n = 1
T1 construct: gene DNAJA1

JAK2 = conditions: read-out: apparent Kd, n = 1
MAP4K1 = conditions: read-out: apparent Kd, n = 1
PRKCB = conditions: read-out: apparent Kd; compound concentrations: 100 nM and 1000 nM (sheet 'Samples'), CATDS: 6.2704651327109501E-3; n = 1
ULK3 = conditions: read-out: apparent Kd, compound concentrations: 100 nM and 1000 nM (sheet 'Samples'), n = 1
STK26 = conditions: read-out: apparent Kd; compound concentrations: 100 nM and 1000 nM (sheet 'Samples'), CATDS: 1.6966130459451799E-2; n = 1
CDK6 = conditions: read-out: apparent Kd; compound concentrations: 100 nM and 1000 nM (sheet 'Samples'), CATDS: 2.20968603607638E-2; n = 1
MAP2K1 = conditions: read-out: apparent Kd, compound concentrations: 100 nM and 1000 nM (sheet 'Samples'), n = 1
IRAK4 = conditions: read-out: apparent Kd; compound concentrations: 100 nM and 1000 nM (sheet 'Samples'), CATDS: 1.1177652842318E-2; n = 1
JAK1 = conditions: read-out: apparent Kd; compound concentrations: 100 nM and 1000 nM (sheet 'Samples'), CATDS: 1.5080552204992799E-2; n = 1
NQO2 = conditions: read-out: apparent Kd; compound concentrations: 100 nM and 1000 nM (sheet 'Samples'), CATDS: 1.2433043587811299E-2; n = 1
ATR = conditions: read-out: apparent Kd; compound concentrations:100 nM and 1000 nM (sheet 'Samples'); n = 1
NLK = conditions: read-out: apparent Kd; compound concentrations:100 nM and 1000 nM (sheet 'Samples'); n = 1
PIK3CA = conditions: read-out: apparent Kd; compound concentrations:100 nM and 1000 nM (sheet 'Samples'); n = 1
[1] = compound concentrations:100 nM and 1000 nM (sheet 'Samples')

With O=C(O)C(F)(F)F.O=C(O)C(F)(F)F.O=c1[nH]ccc2nc(N[C@@H]3CCCNC3)nc(Nc3ccc(S(=O)(=O)N4CCOCC4)cc3)c12.O=c1[nH]ccc2nc(N[C@@H]3CCCNC3)nc(Nc3ccc(S(=O)(=O)N4CCOCC4)cc3)c12 [GSK2177277A] the potency estimated from few doses (CDC7) was 14.6 nM, the potency estimated from few doses (CDK5) was 1280 nM and the potency estimated from few doses (DJA1; compound concentrations: 100 nM and 1000 nM (sheet 'Samples'), CATDS: 6.2286028327955796E-3) was 1850 nM. The potency estimated from few doses (JAK2; compound concentrations: 100 nM and 1000 nM (sheet 'Samples'), CATDS: 4.8200913683498499E-2) was 12.1 nM, the potency estimated from few doses (MAP4K1; compound concentrations: 100 nM and 1000 nM (sheet 'Samples'), CATDS: 2.52445457055663E-2) was 34.1 nM and the potency estimated from few doses (PRKCB) was 1770 nM. For the same molecule, the potency estimated from few doses (ULK3; CATDS: 1.28018633148979E-2) was 140 nM.

For Cc1ccccc1C1=C(c2cn(C)c3ccccc23)C(=O)NC1=O [RO0317612-000], the potency estimated from few doses (DJA1; compound concentrations: 100 nM and 1000 nM (sheet 'Samples'), CATDS: 0.15228633777300399) was 952 nM.

In the case of CN(C)CCNC(=O)Nc1ccc(N(C)c2ccnc(Nc3ccc(CS(C)(=O)=O)cc3)n2)cc1.Cl [GW830900A], the potency estimated from few doses (JAK2; [1]) is reported as 1050 nM.

NC(=O)c1cc(-c2ccccc2)cc2c(C3CCNCC3)c[nH]c12 [GSK301362A] was tested, and the potency estimated from few doses (DJA1; [1]) was 1130 nM.

COc1cc(Nc2nccc(-c3cnn4ncccc34)n2)cc(OC)c1 [GW801372X] was tested, and the potency estimated from few doses (STK26) was 2340 nM.

c1cnn2ncc(-c3ccnc(Nc4ccc5c(c4)OCCO5)n3)c2c1 [GW806290X] was tested, and the potency estimated from few doses (CDK6) was 1390 nM and the potency estimated from few doses (MAP2K1; CATDS: 2.0774102889224599E-2) was 1730 nM.

With COc1cc[nH]c1/C=C1\C(=O)Nc2ccc(F)c(C#CC3(O)CCNCC3)c21.Cl [RO0282986-001] the potency estimated from few doses (DJA1; compound concentrations: 100 nM and 1000 nM (sheet 'Samples'), CATDS: 9.7728158080224396E-3) was 1450 nM, the potency estimated from few doses (IRAK4) was 889 nM and the potency estimated from few doses (JAK1) was 391 nM. It also gave a potency estimated from few doses (MAP2K1; CATDS: 1.0458763538178499E-2) of 1120 nM, a potency estimated from few doses (MAP4K1; compound concentrations: 100 nM and 1000 nM (sheet 'Samples'), CATDS: 1.0790478017061501E-2) of 1000 nM and a potency estimated from few doses (NQO2) of 644 nM.

O=C(O)C(F)(F)F.O=c1[nH]ccc2nc(N[C@@H]3CCNC3)nc(Nc3cc(Cl)cc(Cl)c3)c12 [GSK2188764A] was tested, and the potency estimated from few doses (MAP4K1; [1]) was 1030 nM.

In the case of COc1ccc(Nc2nccc(-c3ccc(NC(=O)c4cc5cc(F)ccc5[nH]4)cc3)n2)cc1 [GSK1229496A], the potency estimated from few doses (JAK2; compound concentrations: 100 nM and 1000 nM (sheet 'Samples'), CATDS: 0.41035402481259398) is reported as 584 nM.

With COc1cc(Nc2nccc(N3CCC(NC(=O)c4cccc(NC(C)=O)c4)C3)n2)cc(OC)c1OC (stereo not shown) [GSK1379754A] the potency estimated from few doses (ULK3; CATDS: 9.2169068852455793E-2) was 1390 nM.

CNc1cc(-c2ccc3c(N)n[nH]c3c2)nc(N)n1 [GSK2224810A] showed a potency estimated from few doses (ATR) of 814 nM, a potency estimated from few doses (NLK) of 1610 nM and a potency estimated from few doses (PIK3CA) of 245 nM.
